Test results as given in PubChem BioAssay AID1347383 (Zoeller Lab, School of Medicine, Boston University, 2020).
Activity calls are given as the source filed them.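 The calls were made as follows: active = cell survival after UV exposure 2 SD above solvent-only control wells at 10 µM, confirmed on one or two repeats; inactive = the rest.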

Test: cell survival after pyrene fatty acid photosensitization – ZR-82 cells, Analyticon library, screen 2, phospholipid biosynthesis inhibitor project, primary screen (AID 1347383);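 also: survival reflects blocked phospholipid synthesis cutting uptake of the phototoxic fatty acid; compound and fatty acid exposure 3 h then viability read next day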
Settings: ZR-82 CHO cells, pyrene-fatty acid UV killing, CellTiter Blue; at 10 µM; peroxisome-deficient CHO-K1 variant; with DGAT-1, DGAT-2 and ACAT inhibitors

Structure (SMILES) | outcome
CC(C)=CCn1cnc(=N)c2[nH]cnc21 | inactive
C=C(CO)C(=O)O[C@H]1CC(=C)[C@@H]2CC(=O)[C@H](C)[C@@H]2[C@H]2OC(=O)C(=C)[C@@H]21 | inactive
O=c1ccc2cc(O)c(O)cc2o1 | inactive
O=C(NC(CO)Cc1ccccc1)c1ccccc1 (centres undefined) | inactive
O=C1OCC(c2ccccc2)=C1Cc1ccccc1 | inactive
O=C(CCc1ccccc1)C[C@@H](O)CCc1ccccc1 | inactive
CC(C)(O)[C@@H]1CCC(C)([C@H]2CC[C@]3(C)[C@@H]2[C@H](O)CC2[C@@]4(C)CC[C@H](O)C(C)(C)[C@@H]4CC[C@]23C)O1 (some centres undefined) | inactive
COc1cc2c(c(OC)c1OC)-c1ccc(OC)c(=O)cc1[C@@H](NC(C)=O)CC2 | inactive
CCC(C)C(=O)OC1CC(C)C=C2C=CC(C)C(CCC(O)CC(O)CC(=O)O)C21 (centres undefined) | inactive
COc1ccc(/C=C/C(=O)O)cc1 | inactive
COc1cc(O[C@@H]2O[C@H](CO)[C@@H](O)[C@H](O)[C@H]2O)cc2occ(-c3ccc(O)cc3)c(=O)c12 | inactive
C/C=C/c1ccc2oc(-c3ccc(O)c(OC)c3)c(C)c2c1 | inactive
CC(C)Cc1cnc(CCC(N)=O)c(=O)[nH]1 | inactive
CO[C@@H]1[C@H](O)CC[C@]2(CO2)[C@H]1[C@@]1(C)O[C@@H]1CC=C(C)C | inactive
COc1cc(CC2COC(=O)C2(O)Cc2ccc(O)c(OC)c2)ccc1O (centres undefined) | inactive
CC1Cc2cc(O)c(O)cc2C(c2ccc(O)c(O)c2)C1C (centres undefined) | inactive
C=C1C(=O)O[C@@H]2/C=C(\C)CC/C=C(\C(=O)O)C[C@@H](OC(=O)/C(C)=C/C)C12 (some centres undefined) | inactive
C=C(C=O)[C@]1(O)C[C@@]2(C)C(=CC1=O)C=C[C@H](OC(=O)/C=C/C=C/[C@H](C)CC)[C@@H]2C | inactive
CCCCCCCC(=O)C(C)NC(=O)CCC(=O)O (centres undefined) | inactive
CCCCCCOC1OC(COC2OCC(O)C(O)C2O)C(O)C(O)C1O (centres undefined) | inactive
CC(=O)OC(C)C(C)(O)C(=O)O[C@@H]1CC[C@]2(C)CC(=O)C(=C(C)C)C[C@H]2[C@]1(C)OC(C)=O (some centres undefined) | inactive
Cn1c(=O)c2c(ncn2C)n(C)c1=O | inactive
CC1(C)CC(O)CC2(C)OC(=O)C=C12 (centres undefined) | inactive
Nc1c(O)cccc1C(=O)O | inactive
COC(=O)CCC(=O)OC[C@]1(C)CCC[C@@]2(C)C3CC[C@]4(C)C=CC3(CCC12)C4 (some centres undefined) | inactive
O=C(O)C12CCCC(CO)(CO)C1CCC13CC4C(CC12)C4(CO)C3 (centres undefined) | inactive
CCC/C=C\CC(N)CC(=O)O (centres undefined) | inactive

Structure (SMILES) | outcome
CC/C=C\CC1C(=O)C=CC1(CCCCC1CCC(=O)O1)OC(C)=O (centres undefined) | inactive
O=C1c2ccc(O)cc2O[C@@H](c2ccc(O)c(O)c2)[C@@H]1O | inactive
O=C(O)/C=C/c1ccccc1O | inactive
C=CC(C)(C)c1c(OC)oc2cccc(C)c2c1=O | inactive
CC1=CC2C3C(C(C)=C4C3[C@@](C)(O)CC[C@H]3[C@H](C)C(=O)O[C@H]43)C13C2[C@@](C)(O)CC[C@H]1[C@H](C)C(=O)O[C@@H]13 (some centres undefined) | inactive
COc1cc(C(=O)/C(C)=C(\C)C(=O)c2ccc(O)c(OC)c2)ccc1O | inactive
CC(C)=CCc1c2c(c(O)c3c(=O)c(-c4ccc(O)c(O)c4)coc13)C=CC(C)(C)O2 | inactive
COc1c2c(nc3occc13)C(CC=C(C)C)(OC)C(O)CC2 (centres undefined) | inactive
C/C=C/C1C=CC(O)C(O)C1C(O)C(C)=O (centres undefined) | inactive
COc1cc(CNC(=O)CCCCCCC(C)C)ccc1O | inactive
CCCC(O)C1OCC2=C1C(O)C1OC1C2O (centres undefined) | inactive
CCCCCCCCCCCCC(O)/C=C/CCC(=O)O (centres undefined) | inactive
C=CC#Cc1ccc(-c2cccs2)s1 | inactive
CC(C)(O)/C=C/C1=CC(O)C(C)(O)CC1O (centres undefined) | inactive
CCCCCCCCCCC1CC2=C(OC(CCCCCCC)CC2=O)C(=O)O1 (centres undefined) | inactive
COc1cc(O)cc2occ(-c3ccc(O)cc3O)c(=O)c12 | inactive
CC(C)=CCC/C(C)=C/CC(O)/C(C)=C/Cc1cc(C(=O)O)ccc1O (centres undefined) | inactive
CO[C@H]1/C=C/[C@@](C)(O)/C=C/C(=O)O[C@H](C)[C@@H](C)CC/C=C/1C | inactive
OC1C(c2ccccc2)CCC(c2ccccc2)C1O (centres undefined) | inactive
OC[C@H]1O[C@@H](Oc2ccccc2)[C@H](O)[C@@H](O)[C@@H]1O | inactive
COc1cc(C[C@H]2COC[C@@H]2Cc2ccc(O)c(OC)c2)ccc1O | inactive
CC(C)CC1NC(=O)C2CCCN2C1=O (centres undefined) | inactive
CC(C)C(=O)C1(C(C)CC(=O)O)CCC(C)C(=O)C1 (centres undefined) | inactive
C=C[C@]1(C)C[C@](O)([C@@H]2OC2(C)C)Oc2c1c(=O)oc1cccc(CC)c21 | inactive
CC1(C)O[C@]23C[C@H]1C[C@H](OC(=O)c1ccoc1)[C@]2(C)[C@@H](OC(=O)c1ccoc1)CCC3(C)O (some centres undefined) | inactive
CCC(C)CC(C)/C=C/CCC(O)C(Cc1ccc(O)cc1)NC (centres undefined) | inactive
CC1(C)C(=O)C=CC2(C)C1CC(O)C1(C)C3=CCC(c4ccoc4)C3(C)CCC21 (centres undefined) | inactive

Structure (SMILES) | outcome
CC1=C(C)C(=O)OC(C(C)C2C(O)CC3C4C5OC5C5(O)CC=CC(=O)C5(C)C4CCC32C)C1 (centres undefined) | inactive
CCCCCC1CC(O)CC(=O)O1 (centres undefined) | inactive
CC1=C[C@H]2[C@@H](CC1=O)[C@H](C)C[C@H](O)[C@H]2C(C)C | inactive
C[C@@H]1O[C@@H](Oc2ccc(-c3coc4cc(O[C@@H]5O[C@@H](C)[C@H](O)[C@@H](O)[C@H]5O)ccc4c3=O)cc2)[C@H](O)[C@H](O)[C@H]1O | inactive
CCC(C)C(=O)OC1CCC=C2C=CC(C)C(CCC(O)CC(O)CC(=O)OC)C21 (centres undefined) | inactive
C=CC(C)(C)c1cc2cc3c(cc2oc1=O)OC(C(C)(C)OC(C)=O)C3 (centres undefined) | inactive
Cc1c(O)cc2c(c1O)C(=O)c1ccccc1C2=O | inactive
O=C1c2c(O)cc(O)cc2O[C@H](c2ccccc2)[C@H]1O | inactive
COc1cc(/C=C(/C)C(C)Cc2ccc(O)c(OC)c2)ccc1O (centres undefined) | inactive
CCC(C)CC(=O)OC1C(=O)C(CO)C(OC)C(OC(C)=O)C1C(C)C (centres undefined) | inactive
CC(=O)CCCCCCc1ccc2c(c1)OCO2 | inactive
COc1cc(O)c(C(=O)c2c(C)cc(O)cc2OC)c(O)c1 | inactive
C=C(C(=O)O)C1CC(OC(=O)CC(C)CC)C2(C)CCCC(=C)C2C1 (centres undefined) | inactive
CC1=CC(=O)CC(C)(C)[C@@]1(O)/C=C/C(C)=C/C(=O)O | inactive
OC1c2ccccc2-c2c3c(cc4c2C1NCC4)OCO3 (centres undefined) | inactive
CCC/C=C\C/C=C\CCCC/C=C\Cc1cc(O)cc(O)c1 | inactive
OC1C(c2ccccc2)CCC(O)(c2ccccc2)C1O (centres undefined) | inactive
C[C@@H]1C[C@@H](O)C2[C@@](C)(CO)CCC[C@]2(C)[C@@]1(O)CCc1ccoc1 (some centres undefined) | inactive
COc1cc(OC)c2c(c1Cl)O[C@]1(C2=O)C(O)=CC(=O)C[C@H]1C | inactive
COc1cc(OC2O[C@H](CO)[C@@H](O)[C@H](O)[C@H]2O)c2c(=O)c(-c3ccc(O)cc3)coc2c1 (some centres undefined) | inactive
COc1ccc(C(O)C(C)OC2OC(CO)C(O)C(O)C2O)cc1 (centres undefined) | inactive
C=C1C=CC(C(C)C)CCC(=C)C(O)CC1 (centres undefined) | inactive
CO[C@@H]1C(=O)CC[C@]2(O)CO[C@H](CC=C(C)C)[C@](C)(O)[C@@]12O | inactive
C=C(CO)C1Cc2c(ccc3c(=O)c4c(oc23)COc2cc(O)c(OC)cc2-4)O1 (centres undefined) | inactive
COc1ccc(CC(C)C(C)Cc2ccc3c(c2)OCO3)cc1OC (centres undefined) | inactive
